{"source": "PubChem BioAssay AID1347422", "about": "(Sanford-Burnham Center for Chemical Genomics, 2020)", "note": "The full ranking holds about 1,000 compounds; the median of “thermal shift dTm” is about 0.19, and the highest 2% start at about 1.7. The list comes from a sample in which the highest values are over-represented; it also holds similar structures and randomly drawn compounds. Calls of active or inactive are those of the source.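 How the source made its calls: active means mean rise in melting temperature of at least 1 degC over same-plate control wells; inactive means below that, where a call was filed.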", "data": [{"biological_target": "Sulfhydryl oxidase 1 (Homo sapiens) (UniProt O00391)", "sequence (O00391 whole entry, looked up)": "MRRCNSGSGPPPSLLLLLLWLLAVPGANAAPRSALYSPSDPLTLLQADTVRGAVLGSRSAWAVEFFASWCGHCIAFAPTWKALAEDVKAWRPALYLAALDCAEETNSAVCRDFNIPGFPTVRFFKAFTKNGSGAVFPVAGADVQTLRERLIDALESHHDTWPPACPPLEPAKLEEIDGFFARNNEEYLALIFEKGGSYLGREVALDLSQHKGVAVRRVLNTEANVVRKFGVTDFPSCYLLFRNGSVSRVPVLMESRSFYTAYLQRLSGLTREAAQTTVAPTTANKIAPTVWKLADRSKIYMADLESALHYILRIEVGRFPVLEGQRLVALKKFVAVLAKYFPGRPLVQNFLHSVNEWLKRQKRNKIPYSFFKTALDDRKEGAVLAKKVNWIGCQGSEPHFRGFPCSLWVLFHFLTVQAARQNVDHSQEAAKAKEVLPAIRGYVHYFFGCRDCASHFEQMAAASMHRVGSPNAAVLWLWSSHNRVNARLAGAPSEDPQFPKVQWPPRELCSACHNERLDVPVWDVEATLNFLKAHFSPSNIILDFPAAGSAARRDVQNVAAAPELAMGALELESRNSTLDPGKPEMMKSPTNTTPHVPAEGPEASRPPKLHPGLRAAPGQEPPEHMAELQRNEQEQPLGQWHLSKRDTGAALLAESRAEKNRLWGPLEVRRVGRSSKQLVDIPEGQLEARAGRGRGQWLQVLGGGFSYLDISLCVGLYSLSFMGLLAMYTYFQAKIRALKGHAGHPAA", "assay": "QSOX1 binders by thermal stabilization, confirmation, QSOX1 inhibitor project, biophysical, protein thermal shift, single concentration (AID 1347422);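 further: dTm is compound Tm minus mean Tm of DMSO-only wells on that plate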", "conditions": "recombinant hQSOX1 thermal shift, Sypro Orange, at 25 µM, stronger effect = higher value", "values": [{"smiles": "FC(F)(F)c1ccc(Cl)c(Nc2nnc(-c3ccncc3)s2)c1", "thermal shift dTm": "0.77 °C"}, {"smiles": "O=c1nc2n(c3cc(Cl)ccc13)CC(O)=C2c1ccccc1", "thermal shift dTm": "1.08 °C (active)"}, {"smiles": "COc1ccc(-c2csc(NC(=O)c3ccc(Cl)s3)n2)cc1", "thermal shift dTm": "0.05 °C"}, {"smiles": "Cc1ccc(C(=O)Nc2nc(-c3ccccc3)c(C)s2)s1", "thermal shift dTm": "0.01 °C"}, {"smiles": "COc1cc(CO)cc(Cl)c1OCc1cccc2ccccc12", "thermal shift dTm": "0.21 °C"}, {"smiles": "CCCC(=O)Nc1cccc(NC(=O)/C=C/c2ccc(Cl)cc2)c1", "thermal shift dTm": "-31.6 °C (inactive)"}, {"smiles": "O=C(Nc1cccc(Br)c1)C1C2C3CCC(C3)C12", "note": "(stereo not drawn)", "thermal shift dTm": "0.21 °C"}, {"smiles": "COc1cc(/C=N/O)cc(Br)c1OCc1ccccc1F", "thermal shift dTm": "0.16 °C"}, {"smiles": "CCc1ccc2c(c1)C(OC(C)=O)C(C)(C)C(c1cccc(Br)c1)N2", "note": "(stereo not drawn)", "thermal shift dTm": "0.44 °C"}, {"smiles": "Cc1cc(C(=O)OCC(=O)Nc2ccc(Cl)cc2)c2ccccc2n1", "thermal shift dTm": "-0.03 °C (inactive)"}, {"smiles": "Cc1ccc(NC(=O)Nc2ccc(C)c(F)c2)c(C)c1", "thermal shift dTm": "0.56 °C"}, {"smiles": "O=C(Nc1n[nH]c(-c2ccccc2)n1)N1CCC2(C=Cc3ccccc32)CC1", "thermal shift dTm": "0.09 °C"}, {"smiles": "CCCc1cc(=O)[nH]c(SCC(=O)Nc2nc(-c3ccccc3)cs2)n1", "thermal shift dTm": "1.07 °C (active)"}, {"smiles": "COc1ccc(C)cc1NC(=O)Nc1ccc(OC(F)F)c(Cl)c1", "thermal shift dTm": "-0.79 °C (inactive)"}, {"smiles": "Cc1ccc(CN2CCC(C(=O)Nc3cccc(-c4ccn[nH]4)c3)CC2)o1", "thermal shift dTm": "0.19 °C"}, {"smiles": "O=C(Nc1cccc(OCC2CCCO2)c1)c1cccs1", "note": "(stereo not drawn)", "thermal shift dTm": "0.09 °C"}, {"smiles": "Cc1ccc(-n2[nH]c(CSc3nnnn3-c3ccccc3)cc2=O)cc1", "thermal shift dTm": "0.43 °C"}, {"smiles": "COc1cccc(NC(=O)Nc2cc(C)ccc2F)c1", "thermal shift dTm": "0 °C"}, {"smiles": "COc1ccc(-c2nc(-c3cccs3)c(-c3cccs3)[nH]2)cc1", "thermal shift dTm": "0.25 °C"}, {"smiles": "O=S(=O)(c1cccs1)N1CCC(CO)(Cc2ccc(Cl)cc2)CC1", "thermal shift dTm": "0.18 °C"}, {"smiles": "Cc1nc(-c2cccc(NC(=O)c3cccc(F)c3)c2)cs1", "thermal shift dTm": "3.41 °C (active)"}, {"smiles": "Cc1ccc(NC(=O)N2CCC(Cc3ccccc3)CC2)cc1", "thermal shift dTm": "0.07 °C"}, {"smiles": "O=C(Nc1ccc(Cl)cc1)Nc1ccccc1OC(F)F", "thermal shift dTm": "0.25 °C"}, {"smiles": "CCC(c1ccc(OC)cc1)N(CC)C(=O)Nc1ccccc1", "note": "(stereo not drawn)", "thermal shift dTm": "0.14 °C"}, {"smiles": "Cc1ccc(-c2noc(CNC(=O)C34CC5CC(CC(C5)C3)C4)n2)cc1", "thermal shift dTm": "0.16 °C"}, {"smiles": "O=C(CCC(=O)OCc1ccc(Br)cc1)Nc1cc(C(F)(F)F)ccc1Cl", "thermal shift dTm": "0.17 °C"}, {"smiles": "O=C(CCCc1c[nH]c2ccccc12)NCCOc1ccc(Cl)cc1", "thermal shift dTm": "-0.03 °C (inactive)"}, {"smiles": "O=C(Nc1cccc(-c2noc(CCc3ccccc3)n2)c1)c1cccs1", "thermal shift dTm": "0.1 °C"}, {"smiles": "O=C(Nc1ccc(Cl)cn1)c1cccc(NC(=O)c2cccs2)c1", "thermal shift dTm": "0.37 °C"}, {"smiles": "O=C(Nc1ccc(Cl)cc1)Nc1cccc(C(=O)NCc2ccco2)c1", "thermal shift dTm": "3.11 °C (active)"}, {"smiles": "Cc1oc(-c2ccccc2NS(C)(=O)=O)nc1CN(C)Cc1ccc(OC(F)F)cc1", "thermal shift dTm": "0.18 °C"}, {"smiles": "COc1ccc(C(=O)Oc2ccccc2Cl)cc1Br", "thermal shift dTm": "0.06 °C"}, {"smiles": "CC(=O)Oc1ccc(-c2csc(Nc3ccccc3F)n2)cc1", "thermal shift dTm": "0.35 °C"}, {"smiles": "O=C(NCCc1ccccc1)c1ccc(NC(=O)C2CC2)cc1", "thermal shift dTm": "0.04 °C"}, {"smiles": "CCOc1ccc(C(=O)Nc2cc(C)ccn2)cc1[N+](=O)[O-]", "thermal shift dTm": "0.43 °C"}, {"smiles": "C=CCSC1=N/C(=C\\c2ccc(-c3cccc(Cl)c3)o2)C(=O)S1", "thermal shift dTm": "0.63 °C"}, {"smiles": "COc1cccc(C(=O)NCCc2c[nH]c3ccc(C)cc23)c1", "thermal shift dTm": "0.07 °C"}, {"smiles": "O=C(Nc1ccc2[nH]ncc2c1)c1cccc(F)c1", "thermal shift dTm": "1.63 °C (active)"}, {"smiles": "COc1ccc(-c2c(-c3ccc(OC)c(C)c3O)n[nH]c2C(F)(F)F)cc1", "thermal shift dTm": "0.76 °C"}, {"smiles": "Cc1ccc(Nc2nc(C3CC(CC(C)C)C(=O)O3)cs2)cc1", "note": "(stereo not drawn)", "thermal shift dTm": "-0.09 °C (inactive)"}, {"smiles": "CCOc1ccc(Nc2nnc(C)s2)cc1", "thermal shift dTm": "0.28 °C"}, {"smiles": "COc1ccc2[nH]cc(CCNC(=O)c3ccc(NC(C)=O)cc3)c2c1", "thermal shift dTm": "1 °C (active)"}, {"smiles": "N#Cc1cccc(NC(=O)c2cc3ccccc3o2)c1", "thermal shift dTm": "0.32 °C"}, {"smiles": "COC(=O)C1=C(C)N(c2ccc(Cl)cc2)C(=O)/C1=C\\c1ccco1", "thermal shift dTm": "0.01 °C"}, {"smiles": "Cc1ccccc1COc1ccc(Br)cc1/C=C1/N=C(c2ccco2)OC1=O", "thermal shift dTm": "0.82 °C"}, {"smiles": "COc1ccc(C(=O)/C=C/c2cccc(OC)c2)cc1", "thermal shift dTm": "2.07 °C (active)"}, {"smiles": "CCOc1ccc2nc(NC(=O)CCCCC(=O)O)sc2c1", "thermal shift dTm": "-0.04 °C (inactive)"}, {"smiles": "Cc1ccc(S(=O)(=O)Nc2ccc(C(=O)Nc3ccc4c(c3)OCO4)cc2)cc1", "thermal shift dTm": "1.03 °C (active)"}, {"smiles": "COc1ccc(/C=C/C(=O)Nc2cccc(C(C)=O)c2)cc1", "thermal shift dTm": "1.18 °C (active)"}, {"smiles": "O=C(C#Cc1ccccc1)Nc1ccc2c(c1)OCCO2", "thermal shift dTm": "0.24 °C"}, {"smiles": "CCc1ccc(C(=O)Nc2cccc(NC(=O)c3ccco3)c2)cc1", "thermal shift dTm": "2.18 °C (active)"}, {"smiles": "O=C(COc1ccc(Cl)cc1)NCCSCc1ccc(Cl)c(Cl)c1", "thermal shift dTm": "0.11 °C"}, {"smiles": "CCCCC1=NN2C(=N)/C(=C/c3ccc(Cl)cc3Cl)C(=O)N=C2S1", "thermal shift dTm": "0.11 °C"}, {"smiles": "O=C1OC(c2ccccc2)OC(=O)C1=Cc1ccc(-c2cccc(C(F)(F)F)c2)o1", "note": "(stereo not drawn)", "thermal shift dTm": "1.07 °C (active)"}, {"smiles": "Cc1cc(Br)cc(C)c1NC(=O)/C=C/c1ccco1", "thermal shift dTm": "0.52 °C"}, {"smiles": "Cc1nc(N)sc1-c1nnc(Nc2ccccc2)s1", "thermal shift dTm": "2.14 °C (active)"}, {"smiles": "Cc1ccc(-c2cn(S(=O)(=O)c3cccc4nsnc34)nc2N)cc1", "thermal shift dTm": "0.1 °C"}, {"smiles": "CCOc1ccc(/C=C/C(=O)Nc2ccc(OC)cc2OC)cc1", "thermal shift dTm": "0.02 °C"}, {"smiles": "CC1CCc2c(sc3ncn(CC(=O)Nc4ccccc4F)c(=O)c23)C1", "note": "(stereo not drawn)", "thermal shift dTm": "0.26 °C"}, {"smiles": "CCCc1cc(=O)[nH]c(N2CCN(Cc3ccc4c(c3)OCO4)CC2)n1", "thermal shift dTm": "0.02 °C"}, {"smiles": "COc1ccc(NC(=O)c2ccc(Cl)s2)cc1OC", "thermal shift dTm": "0.19 °C"}, {"smiles": "NC(=O)c1cn(-c2ccccc2)nc1-c1cccc(Br)c1", "thermal shift dTm": "-0.72 °C (inactive)"}, {"smiles": "COc1ccc(-c2nnc(Nc3ccc(O)cc3)c3ccccc23)cc1", "thermal shift dTm": "0.15 °C"}, {"smiles": "CCc1nc2sc(C(=O)c3ccccc3)c(N)c2c2c1CCCC2", "thermal shift dTm": "0.11 °C"}, {"smiles": "Cc1ccc(NC(=O)Nc2ccc(S(=O)(=O)Nc3ccccn3)cc2)cc1", "thermal shift dTm": "2.37 °C (active)"}, {"smiles": "COc1ccccc1C(=O)NC(=S)Nc1ccc(NC(=O)C(C)C)cc1", "thermal shift dTm": "0.11 °C"}, {"smiles": "Cc1ccc(NC(=O)C(C)Sc2nc3c(c(=O)[nH]2)CCCC3)cc1Cl", "note": "(stereo not drawn)", "thermal shift dTm": "0.01 °C"}, {"smiles": "Cc1ccc(Nc2nc(C3(C)CC4(CC(C)OC4=O)C(=O)O3)cs2)cc1", "note": "(stereo not drawn)", "thermal shift dTm": "0.11 °C"}]}]}
